# Assay results taken from PubChem BioAssay (Tox21).
# Results filed as inconclusive are left out. Values without a mark were called inactive. Calls of active or inactive are those of the source. The call rests on the fitted dose curve; in most records, active means well fitted activation curve with a large enough effect in the signal ratio in the repeat runs (not every such curve was filed as active); inconclusive means weak or mixed curves, or effect the other way; inactive means no such curve, though single readings can be large or run the other way; the % refers to the signal ratio.
# Molecular target: Peroxisome proliferator-activated receptor gamma (Homo sapiens) (UniProt P37231)
# Assay: qHTS assay to identify small molecule agonists of the peroxisome proliferator-activated receptor gamma (PPARg) signaling pathway (AID 743094)
# Details: HEK293H PPARg-UAS-bla, beta-lactamase FRET ratio, 17 h; series mostly up to 57 µM; activation: at the top concentration
# From the text: U.S. Tox21 Program National Center for Advancing Translational Sciences [NCATS] NIH Chemical Genomics Center [NCGC] U.S. Environmental Protection Agency [EPA] National Institutes of Environmental Health Sciences [NIEHS] National Toxicology Program [NTP] U.S. Food and Drug Administration [FDA] Tox21 Assay Overview: The peroxisome proliferator-activated receptors (PPARs) are lipid-activated transcription factors of the nuclear receptor superfamily with three distinct subtypes namely PPAR alpha, PPAR delta (also called PPAR beta) and PPAR gamma (PPARg). All these subtypes heterodimerize with Retinoid X receptor (RXR) and these heterodimers regulate transcription of various genes. PPAR-gamma receptor (glitazone receptor) is involved in the regulation of glucose and lipid metabolism. To identify the compounds that activate PPAR-gamma signaling, GeneBLAzer PPAR gamma UAS-bla HEK293H cell line (Invitrogen, Carlsbad, CA, USA) containing a beta-lactamase reporter gene under control of the control of an upstream activator sequence (UAS) stably integrated into HEK293H cells was used to screen Tox21 compound library.
# Tox21 Assay Protocol Summary: PPARg-bla cells were dispensed at 3000 cells/6uL/well in 1536-well black wall/clear bottom plates using a Multidrop Combi (Thermo Fisher Scientific, Waltham, MA) dispenser. After the assay plates were incubated at 37C and 5% CO2 for 5 h, 23 nL of compounds dissolved in DMSO, positive controls or DMSO only was transferred to the assay plate by a Pintool station (Kalypsys, San Diego, CA). The assay plates were incubated at 37C for 17 h. After 1 uL of LiveBLAzerTM B/G FRET substrate was added using a Bioraptr Flying Reagent Dispenser (FRD) workstation (Beckman Coulter, Indianapolis, IN, USA), the plates were incubated at room temperature for 1 h, and fluorescence intensity was measured by an Envision plate reader (PerkinElmer, Shelton, CT).
# On the % scale 0 is the no-effect control and ±100 the full control effect; potency means the concentration at half of the fitted maximal effect.
# Sequence of Peroxisome proliferator-activated receptor gamma (Homo sapiens) (P37231 whole entry, looked up): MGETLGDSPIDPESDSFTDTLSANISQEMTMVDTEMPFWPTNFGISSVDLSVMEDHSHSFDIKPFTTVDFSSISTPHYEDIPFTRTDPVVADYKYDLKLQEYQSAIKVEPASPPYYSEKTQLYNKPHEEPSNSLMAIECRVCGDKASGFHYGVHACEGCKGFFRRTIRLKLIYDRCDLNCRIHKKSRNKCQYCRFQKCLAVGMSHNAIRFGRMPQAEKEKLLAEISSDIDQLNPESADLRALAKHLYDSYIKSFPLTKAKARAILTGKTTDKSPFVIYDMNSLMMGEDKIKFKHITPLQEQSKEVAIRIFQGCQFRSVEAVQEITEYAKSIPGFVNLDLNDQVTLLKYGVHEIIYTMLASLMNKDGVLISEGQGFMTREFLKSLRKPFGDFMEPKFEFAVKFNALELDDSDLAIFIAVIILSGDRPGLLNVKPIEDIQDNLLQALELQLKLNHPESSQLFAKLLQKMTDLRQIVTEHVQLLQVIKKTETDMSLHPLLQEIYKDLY
SMILES,activation,Potency
CCCC(CC)CCCCCCCN (stereo not given),0.685% [at 78.9 µM],
CCN1CCN(c2cc(-c3ccc(F)cc3)c3c(n2)CCCCCC3)CC1,-6.49%,
Oc1c(Br)cc(Br)c2cccnc12,-1.2%,
CC(NCCC(c1ccccc1)c1ccccc1)c1ccccc1 (stereo not given),-11.9%,
CN(Cc1cc(Br)cc(Br)c1N)C1CCCCC1,0.737%,
ClC/C=C\CCl,0.358% [at 78.9 µM],
C[C@]12CC[C@H]3C(=CCc4cc(O)ccc43)[C@@H]1CCC2=O,-7.81%,
O=S(=O)(O)CCCN1CCOCC1,-1.55%,
CC(=O)Oc1ccc(C2(c3ccc(OC(C)=O)cc3)Oc3ccccc3NC2=O)cc1,-1.32%,
O=C(O)CCCCCCC(=O)O,0.0511% [at 78.9 µM],
N[C@@H](CSSC[C@H](N)C(=O)O)C(=O)O,1.85%,
O=Cc1ccc(F)cc1,0.313%,
CC1(C)C(=O)N(Br)C(=O)N1Br,3.04%,
Cc1occc1SSc1ccoc1C,-1.6%,
Cn1cnc2ncnc(N)c21,-5.06%,
O=C1OC(OC(=O)c2cccnc2Nc2cccc(C(F)(F)F)c2)c2ccccc21 (stereo not given),0.754%,
O=C1NCCN1CCN1CCC(c2cn(-c3ccc(F)cc3)c3ccc(Cl)cc23)CC1,-12.2%,
Cc1cc(Nc2ccc(O)cc2)ccc1N,1.1%,
NC(=O)C(=O)N/N=C/c1ccc([N+](=O)[O-])o1,7.33%,
CC(C)=C1CC[C@@H](C)CC1=O,-0.716%,

SMILES,activation,Potency
CCOC(=O)[C@@](C)(N)Cc1ccc(O)c(O)c1,-1.88% [at 26.2 µM],
O=Nc1ccc(NO)cc1,0.204% [at 78.9 µM],
CCCCCCCC/C=C\CCCCCCCC(=O)N(C)CC(=O)O,,6.92 µM (active)
COC(=O)CC(C)CCC=C(C)C (stereo not given),-3.65%,
CO[C@H]1C=CO[C@@]2(C)Oc3c(C)c(O)c4c(O)c(cc(O)c4c3C2=O)NC(=O)/C(C)=C\C=C/[C@H](C)[C@H](O)[C@@H](C)[C@@H](O)[C@@H](C)[C@H](OC(C)=O)[C@@H]1C,0.517%,
C[C@@H]1CC[C@H]2C(C)(C)[C@H]3C[C@@]12CC[C@@]3(C)O,1.53%,
O=C(Nc1ccc(Cl)cc1)Nc1ccc(Cl)c(C(F)(F)F)c1,-11.7%,
Cc1cccc(C)c1NC(=O)CN1CCN(CCCC(c2ccc(F)cc2)c2ccc(F)cc2)CC1,-13.2% [at 26.2 µM],
Cc1c(C(=O)O)cccc1[N+](=O)[O-],0.332% [at 78.9 µM],
CC(C)c1cccc(C(C)C)c1N1C(=O)c2ccc(O)cc2C1=O,-0.508%,
CCCCCCCCCCCC(=O)N(CC)CC,-2.58%,
CCCCN(CCCC)CCC(O)c1cc2c(Cl)cc(Cl)cc2c2cc(C(F)(F)F)ccc12 (stereo not given),-10.1% [at 26.2 µM],
[O]=[Zr],0.44%,
CCc1ccc(O)c(C(C)(C)C)c1,4.7%,
S=P(N1CC1)(N1CC1)N1CC1,-5.85%,
Clc1ccc(C(c2ccccc2Cl)C(Cl)Cl)cc1 (stereo not given),,inactive
SCCCCCCCCS,0.259%,
CCCCCCCC/C=C\CCCCCCCC(=O)NCc1ccc(O)c(OC)c1,0.495%,
CCN(CC)c1ccc(N)cc1,4.99% [at 78.9 µM],
O=C(O)CC(=O)O,2.79%,
